Bioassay records: PubChem, National Center for Advancing Translational Sciences (NCATS)
Pf growth 48h = P. falciparum growth inhibition at 48 hours (one generation); P. falciparum luciferase growth in erythrocytes, 48 h; Potency, µM (top dose mostly 28.7 µM), inactives show at the highest dose activity change, negative = inhibition, hits mostly inhibitors; actives 5.9% (n = 310,000); note: potency is the fitted concentration of half-maximal effect; % is set by controls: 0 for no effect and ±100 for the full control effect
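Read-out is firefly luciferase luminescence from an integrated reporter in P. falciparum, so falling signal marks reduced parasite growth. Infected erythrocytes were at 2% hematocrit and 0.1% parasitemia (final) in Albumax-supplemented RPMI 1640.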
Pf growth 96h = P. falciparum growth inhibition at 96 hours. P. falciparum luciferase reporter growth, 96 h. Potency, µM (doses to about 28.7 µM), inactives show top-dose activity change, negative = inhibition, actives largely listed as inhibitors. actives 6.9% (n = 320,000); note: potency is the fitted concentration of half-maximal effect; % is set by controls: 0 for no effect and ±100 for the full control effect
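Plates of compound plus infected erythrocytes (2% hematocrit, 0.05% parasitemia final) incubate 96 hours, 37 C, 5% CO2. Detection reagent added; reduced luminescence from the parasites' luciferase reporter flags inhibition.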
CHX counter = counter-screen for Shiga toxin inhibitors: cycloheximide protein synthesis inhibition; cell reporter, cycloheximide protein synthesis inhibition counterscreen; max response, %; actives 12% (n = 300,000); AID 2314; in the data active = max response mostly above about 13%, no sharp cut-off; inactive = mostly below about 14%; note: read at 38.3 µM for the half of the compounds with a filed dose; 0% is about no effect
HCMV inh = human cytomegalovirus inhibition; HFF cells, HCMV-luciferase reporter, 72 h; stronger effect = lower value; activity change, negative = inhibition, % at 57.5 µM; actives 4.5% (n = 410,000); in the data active = activity change below about -60%; inconclusive = no clear call, values can overlap the other calls; inactive = above about -39%; note: % is set by controls: 0 for no effect and ±100 for the full control effect
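Steps: HFFs plated, 16 h 37C; compounds added; HCMV-luciferase added to MOI 1 PFU/cell; 72 h 37C; OneGlo reagent, 5 min room temperature; luminescence read, normalized to controls.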
Shiga toxin inh = inhibitors of Shiga toxin in Vero cells | Vero cells, Shiga toxin protein synthesis inhibition reporter | inhibition, % at 38.7 µM | actives 9.2% (n = 290,000) | AID 2315; in the data active = inhibition mostly above about 28%, no sharp cut-off; inactive = mostly below about 43%; note: 0% is about no effect
Active calls of the source: *; u = inconclusive; x = no result given; + = active, no number. In the library only some 20% were active in any assay of this set; here they are far more common. Unless noted, calls come from the whole dose curve; as a rule, active = well fitted inhibition curve with a large enough effect; inconclusive = small, poorly fitted or top-dose-only effect, or another doubt; inactive = no such curve, though single readings can be large or run the other way.

SMILES | Pf growth 48h | Pf growth 96h | CHX counter | HCMV inh | Shiga toxin inh
CCOc1ccc(OCc2ccc(C(=O)Nc3cc(OC)c(OC)c(OC)c3)o2)cc1 | x | x | x | 33.4 | x
COc1ccc(O)c(-c2cc(-c3cccs3)[nH]n2)c1 | u | u | 43.2* | 228.1 | 155.1*
Oc1ccccc1-c1nc2ccccc2nc1-c1ccccc1 | 14.7µM* | u | -1.7 | 3.6 | -1.1
O=C(Nc1cccc(Cl)c1)C1COc2ccccc2O1 (centres undefined) | -1.8% | 1.65µM* | 16.4* | 37.1 | 29.3
O=C1/C(=C\c2c(NCCOCCO)nc3ccccn3c2=O)SC(=S)N1Cc1ccco1 | 17.4% | u | -1.5 | 6.7 | x
O=C(CCNC(=O)c1ccc(Cl)cc1)NCc1ccccc1Cl | -19.5% | -23.7% | x | 0.2 | x
COCCNc1oc(/C=C/c2ccccc2)nc1C#N | 123.4% | 150.0% | 56.0* | 48.3 | 112.5*
N/C(=N\OC(=O)CCN1C(=O)c2ccccc2C1=O)c1ccccn1 | 25.7% | u | 6.9 | 44.9 | 15.5
CC(C)[C@@H]1CC[C@@H](C)C[C@H]1OC(=O)C[n+]1cc(-c2ccc(Cl)cc2)n2c1CCCCC2 | u | u | -1.2 | -96.7* | -14.6
C=CCOc1c(CNc2ccc(C(=O)O)cc2)cccc1OCC | 46.6% | 41.8% | 31.3* | 121.7 | 35.8*
COc1ccc(S(=O)(=O)N(C)C)cc1NC(=O)c1ccc2c(c1)NC(=O)C(C)S2 (centres undefined) | 9.28µM* | 5.22µM* | x | 0.0 | x
c1ccc(-c2noc(CN3CCOCC3)n2)cc1 | -20.8% | u | -2.2 | 27.3 | -5.7
CCOc1ccc(S(=O)(=O)N2CCOCC2)cc1NC(=O)CSCc1c(C)noc1C | u | -15.1% | x | -9.7 | x
O=C(/C=C/c1cccc([N+](=O)[O-])c1)NCCSCc1ccc(Cl)cc1Cl | 1.7% | -17.7% | -3.5 | -11.4 | -10.6
CCNC(=S)NS(=O)(=O)c1ccc(C)cc1 | 5.0% | 2.0% | -0.7 | -2.2 | -12.4
COc1ccccc1N1CCN(C(=O)CCS(=O)(=O)c2cc(Br)cc3c2N(C(=O)C2CC2)CC3)CC1 | x | x | x | -13.8 | x
O=S(=O)(c1ccc(F)cc1F)N1CCN(CCO)CC1 | x | x | x | -28.7 | x
Cc1cc(C)cc(OCC(=O)N(Cc2ccc(C)o2)C2CCS(=O)(=O)C2)c1 (centres undefined) | x | x | x | -12.6 | x
O=C(Nc1ccc(S(=O)(=O)Nc2cnc3ccccc3n2)cc1)c1ccc(F)cc1 | x | x | x | -9.9 | x
CCOc1ccc(CC(=O)NCCS(=O)(=O)N2CCN(c3ccc(OC)cc3)CC2)cc1 | x | x | x | -14.2 | x
CC(C)(C)c1cc(NC(=O)c2cccc([N+](=O)[O-])c2)no1 | 393.9% | -58.3% | 59.1* | x | 92.4*
CCCOc1ccc(-c2nc3ccccc3c(=O)o2)cc1 | x | x | x | 104.1 | x
COC(=O)c1cc(O)cc(OC)c1C(=O)c1c(O)cc(C)cc1O | u | 5.22µM* | -3.6 | 28.0 | -11.0
O=S(=O)(c1ccccc1)N1CCN(C(=S)Nc2ccccc2Cl)CC1 | u | u | 6.4 | 37.2 | -8.4
CCCCCOC(=O)c1[nH]c2c(c1C)C(=O)CC(c1ccco1)C2 (centres undefined) | 0.657µM* | 23.2% | 4.9 | x | -6.5
SMILES | Pf growth 48h | Pf growth 96h | CHX counter | HCMV inh | Shiga toxin inh
O=C(Nc1ccc(Oc2ccccc2)cc1)C1CCN(c2c3c(nc4ncnn24)CCC3)CC1 | u | 26.7% | -3.7 | -100.8* | -10.8
Cc1ccc(CC2SC(=Nc3ccccc3)N(c3ccccc3)C2=O)cc1 (centres undefined) | 10.4µM* | 197.3% | -4.6 | 3.6 | -9.9
CCC(=O)Nc1ccccc1C(=O)C(=O)Nc1ccccc1 | 126.5% | u | 35.5* | 37.7 | 37.5*
CNS(=O)(=O)c1cc(Br)ccc1S(=O)c1ccccc1C(=O)O (centres undefined) | 2.6% | 0.0% | 4.4 | 24.1 | -15.3
Cc1ccc(S(=O)(=O)CCC(=O)N(C)C2CCCCC2)cc1 | 8.0% | -14.5% | 13.3* | 27.3 | 25.6
CCN1CCN(c2nc(S(=O)(=O)c3ccc(C)cc3)c(Cl)s2)CC1 | u | u | -1.2 | u | -19.5
CCNc1nc(NCC)nc(OCCNS(=O)(=O)c2ccccc2)n1 | -0.5% | 10.1% | -0.3 | 1.2 | -18.7
C[C@H](CO)N1C[C@H](C)[C@@H](CN(C)Cc2ccc(Cl)c(Cl)c2)Oc2c(NC(=O)Cc3ccccc3)cccc2C1=O | x | x | x | -20.0 | x
COc1ccc(/C=N/OCC(=O)Nc2nc3ccccc3s2)cc1 | 57.0% | 85.8% | 34.1* | 19.1 | +
Cc1cccc(NC(=O)c2cnc3sccn3c2=O)n1 | x | x | x | 61.9 | x
